Laboratory results: PubChem BioAssay (EPA / NIEHS)
Several values for one entry are separate records, joined by “and”; a condition that tells them apart may be missing. Identical values can stand only once. A structure can be active in one record and inactive in another. Activity calls are given as the source filed them. The calls were made as follows: active = hit-call score of the fitted dose curve at least 0.9, where 1 is the maximum; inactive = score below 0.9.

Read-out: Monokine induced gamma interferon (MIG), CXCL9 (gene 4283)
Test: BSK_BE3C_MIG: BioMAP Diversity Plus: BE3C Assay for Monokine induced gamma interferon (MIG) Biomarker Activity (AID 2283035)
Conditions: primary human bronchial epithelial cells; actives raise or lower the signal
Procedure: BSK_BE3C is a cell-based, multiplexed-readout assay that uses bronchial epithelial cell, a human lung primary cell, with measurements taken at 24 hours after chemical dosing in a 96-well plate.BSK_BE3C_MIG is an assay component measured in the BSK_BE3C assay. It measures MIG antibody related to regulation of gene expression using ELISA technology.Data from the assay component BSK_BE3C_MIG was analyzed into 1 assay endpoint. This assay endpoint, BSK_BE3C_MIG, was analyzed with bidirectional fitting relative to DMSO as the negative control and baseline of activity. Using a type of binding reporter, gain or loss-of-signal activity can be used to understand changes in the signaling as they relate to the gene CXCL9. Furthermore, this assay endpoint can be referred to as a primary readout, because this assay has produced multiple assay endpoints where this one serves a signaling function. To generalize the intended target to other relatable targets, this assay endpoint is annotated to the cytokine intended target family, where the subfamily is chemotactic factor.
The levels of cell surface (or secreted, indicated by the prefix "s") biomarker endpoints were measured by ELISA. Overt cytotoxicity to cells in confluent adherent cultures (all systems other than the BT system) was assessed by measuring total protein levels using sulforhodamine B (SRB) staining in parallel cultures at the time of biomarker measurements, indicated as SRB endpoints. For proliferation assays for adherent cell types, individual cell types are cultured at sub-confluence and relative cell numbers quantified by SRB staining at time points optimized for each system (48 h: 3C and CASM3C systems; 72 h: BT and HDF3CGF systems; 96 h: SAg system). SRB was performed by staining cells with 0.1% SRB after fixation with 10% TCA and reading wells at 560 nm.Viability and proliferation of PBMC (T cells) was quantified by Alamar Blue reduction for the SAg and BT systems. For PBMC viability (referred to as PBMC Cytotoxicity within the assay endpoint names), cells were plated (75,000/well in a 96-well plate) and then chemical samples added for 1 h before addition of activators, SEB and TSST-1 (20 ng/mL final concentration each). Cells were incubated for 90 h. Then, Alamar Blue (20 uL/well) (Invitrogen, Cat DAL1100) was added for 6 h, and the plates were read with a fluorescence microplate reader at 546/580 nm (excitation/emission). For PBMC proliferation, cells were plated and activated as above but incubated for only 16 h prior to addition of Alamar Blue. Plates were read after 6 h.

SMILES | outcome | AC50
Cc1ccc(OP(=O)(Oc2ccc(C)cc2)Oc2ccc(C)cc2)cc1 (tested in a mixture with another compound) | inactive | –
COc1ccc(CO)cc1 | inactive | –
Oc1ccc(C2(c3ccc(O)cc3)c3ccccc3-c3ccccc32)cc1 | – | 5.44 µM (active) and 5.43 µM (active)
CNC(=O)Oc1cc(C)c(SC)c(C)c1 | inactive | –
O=c1[nH]c(Cl)c(Cl)cc1Cl | inactive | –
CCCCCCCCCCCC#N | inactive | –
CC(C)CCCCCCCOP(=O)(Oc1ccccc1)Oc1ccccc1 | inactive | –
CCC(C)c1cc([N+](=O)[O-])cc([N+](=O)[O-])c1OC(=O)C=C(C)C (centres undefined) | – | 35.1 µM (active)
CCc1cc(C)cc(CC)c1-c1c(OC(=O)C(C)(C)C)n2n(c1=O)CCOCC2 | inactive | –
O=C(O)CCCc1ccc(N(CCCl)CCCl)cc1 | inactive | 28.9 µM (active)
O=C(CCl)c1ccccc1 | – | 36.5 µM (active)
O=[N+]([O-])O | inactive | –
O=[N+]([O-])C=Cc1ccccc1 | – | 3.89 µM (active)
CC(C)COP(=O)(OCC(C)C)OCC(C)C | inactive | –
N#CCCCCC#N | inactive | –
Nc1ccc(-c2ccc(N)c(N)c2)cc1N | inactive | –
C=CC(=O)OCC(CC)CCCC (centres undefined) | inactive | –
COCC(=O)N(c1c(C)cccc1C)N1CCOC1=O | inactive | –
CCCOC(=O)c1ccccc1C(=O)OCCC | inactive | –

SMILES | outcome | AC50
CC(C)(c1cc(Cl)c(O)c(Cl)c1)c1cc(Cl)c(O)c(Cl)c1 | – | 7.45 µM (active)
O=P1(NCCCl)OCCCN1CCCl (centres undefined) | inactive | –
CC1(C)[C@H](C(=O)O[C@H](C#N)c2cccc(Oc3ccccc3)c2)[C@@H]1C=C(Br)Br | inactive | –
O=C1C(Cl)=C(Cl)C(=O)C(Cl)=C1Cl | – | 35.6 µM (active)
COC(C)(C)CCC[C@H](C)C/C=C/C(C)=C/C(=O)OC(C)C | inactive | –
O=S(=O)(c1ccccc1)c1ccccc1 | inactive | –
O=C1C=CC(=O)C=C1 | inactive | –
Oc1cc(Cl)ccc1Cl | inactive | –
C=CCN(CC=C)C(=O)C(Cl)Cl | inactive | –
[Cd+2].[Cl-].[Cl-] | inactive | –
c1ccc(Nc2ccc3ccccc3c2)cc1 | inactive | –
CC(C)(C)C(O)C(Oc1ccc(-c2ccccc2)cc1)n1cncn1 (centres undefined) | inactive | –
CCCC[N+](CCCC)(CCCC)CCCC | inactive | –
CC(C)CCCCCCCOC(=O)c1ccccc1C(=O)OCCCCCCCC(C)C | inactive | –
Clc1ccc(-c2ccccc2)cc1 | inactive | –
CC(C)(C)C(=O)CCl | inactive | –
CC(=O)/C=C/c1ccccc1 | inactive | –
O=c1c2ccccc2c(=O)c2c1cc(Cl)c1[nH]c3c([nH]c12)c(Cl)cc1c(=O)c2ccccc2c(=O)c13 | inactive | –
O=[N+]([O-])c1ccc(Cl)cc1 | inactive | –
